# Data: PubChem BioAssay (NCATS)
# Several values for one entry are separate records, joined by “and”; a condition that tells them apart may be missing. Equal entries are not always repeated. Records with an inconclusive call do not appear. Where a call stands in place of a potency, no number is given. Activity calls are given as the source filed them. Unless noted, calls come from the whole dose curve.
# Legend:
# [1] = Inducers of the Endoplasmic Reticulum Stress Response (ERSR) in human glioma: Validation (AID 504836; active = well fitted curve in the direction sought with a large enough effect; an effect the other way counts as inactive or inconclusive)
# Method in brief: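 Stably transfected U87-MG glioma cells carrying a GRP78-based luciferase sensor; 16 h compound incubation. Luminescence end-point read 10 min after Bright-Glo addition at room temperature.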
# [2] = qHTS for Inhibitors of the Functional Ribonucleoprotein Complex (vRNP) of Lassa (LASV) Arenavirus: LASV Primary Screen - GLuc reporter signal (AID 1347082; calls by dose curve; tested in HEK293 reporter line; note: nearly all actives have a fitted effect of over 60% in size; note: potency is the fitted concentration of half-maximal effect)
# [3] = target: Nucleoprotein (Lymphocytic choriomeningitis virus (strain Armstrong)) (UniProt P09992); assay: qHTS for Inhibitors of the Functional Ribonucleoprotein Complex (vRNP) of Lymphocytic Choriomeningitis Arenaviruses (LCMV): LCMV Primary Screen - GLuc reporter signal (AID 1347086); note: nearly all actives have a fitted effect of over 70% in size; note: potency is the fitted concentration of half-maximal effect
# Nucleoprotein (Lymphocytic choriomeningitis virus (strain Armstrong)), sequence (P09992 whole entry, looked up): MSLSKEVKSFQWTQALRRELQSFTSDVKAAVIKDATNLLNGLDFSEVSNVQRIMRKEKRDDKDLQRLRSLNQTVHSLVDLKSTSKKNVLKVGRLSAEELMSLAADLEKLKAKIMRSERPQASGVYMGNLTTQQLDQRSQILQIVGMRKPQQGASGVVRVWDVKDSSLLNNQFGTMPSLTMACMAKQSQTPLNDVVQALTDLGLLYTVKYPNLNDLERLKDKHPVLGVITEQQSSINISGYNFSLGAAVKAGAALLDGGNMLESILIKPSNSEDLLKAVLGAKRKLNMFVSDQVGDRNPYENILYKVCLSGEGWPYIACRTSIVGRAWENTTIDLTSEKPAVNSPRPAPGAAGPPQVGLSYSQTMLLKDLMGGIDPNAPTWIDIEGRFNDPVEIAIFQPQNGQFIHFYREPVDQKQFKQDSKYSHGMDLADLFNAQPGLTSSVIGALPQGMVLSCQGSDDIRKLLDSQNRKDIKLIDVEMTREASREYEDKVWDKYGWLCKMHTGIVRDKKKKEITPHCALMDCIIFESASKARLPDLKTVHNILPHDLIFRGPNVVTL
# [4] = Confirmatory qHTS to identify inhibitors of SARS-CoV-2 cell entry (AID 1645844); note: potency is the fitted concentration of half-maximal effect; nearly all actives have a fitted effect of over 45% in size
# Method in brief: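 HEK293-ACE2, overnight seeding; cpd 1 h, 37C/5% CO2; + SARS-CoV-2-S MLV PP (Wuhan-Hu-1, ΔC19); 48 h; Bright-Glo luminescence. Data normalised to S PP and bald PP wells.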
# [5] = Primary qHTS to identify inhibitors of SARS-CoV-2 cell entry (AID 1645846); details: activity change, negative = inhibition: at 57.1 µM (top of the series) unless noted; note: nearly all actives have a fitted effect of over 45% in size; note: potency is the fitted concentration of half-maximal effect
# Method in brief: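 HEK293-ACE2 (Expi293F, stable hACE2), 1500 cells/well, o/n 37C; cpd 23 nL pin, 1 h; MLV-PP w/ SARS-CoV-2-S (Wuhan-Hu-1, Δ19 C-term); 48 h 37C; Bright-Glo luminescence; normalized vs S-PP and bald PP.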
# [6] = VSVG counterscreen qHTS to identify inhibitors of SARS-CoV-2 cell entry (AID 1645847); note: potency is the fitted concentration of half-maximal effect; nearly all actives have a fitted effect of over 65% in size
# Method in brief: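 Expi293F/hACE2 cells, overnight plating; cpd 1 h, 37C/5% CO2; + VSV-G PP (MLV pseudotyping), 48 h; supernatant removed, Bright-Glo luciferase read. Norm: VSV-G PP and bald PP wells.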
# [7] = Cytotoxicity counterscreen for inhibitors of SARS-CoV-2 cell entry (AID 1645845); note: nearly all actives have a fitted effect of over 50% in size
# Method in brief: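 Counterscreen run in the same HEK293-ACE2 line as the pseudotyped-particle entry assay, without particles. Viability after 48 h at 37 C was read as ATP luminescence, scaled between cell-containing and cell-free wells.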
# [8] = Validation screen for inhibitors of Lassa infection (AID 463096)
# [9] = Primary qHTS for Huh7 cytotoxicity: counterscreen for inhibitors of MERS-S pseudotyped particle cell entry (AID 1479147); details: outcome: dose series up to 57.1 µM unless noted
# [10] = Primary qHTS for inhibitors of MERS-S pseudo-typed particle cell entry (AID 1479149); note: nearly all actives have a fitted effect of over 60% in size
# [11] = Primary qHTS for Vero E6 cytotoxicity: counterscreen for inhibitors of SARS-S pseudo-typed particle cell entry (AID 1479150); details: outcome: dose series up to 57.1 µM unless noted
# [12] = qHTS profiling of the MIPE4 collection as inhibitors of Plasmodium falciparum (3D7) proliferation (AID 743344; call rule not given here); details: P. falciparum 3D7 in erythrocytes, SYBR Green DNA fluorescence, 72 h; at 28.5 µM (top of the series) unless noted
# Method in brief: (§1)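 Parasite DNA was quantified by SYBR Green I fluorescence (ex 485, em 535 nm) after overnight lysis in saponin/Triton buffer at room temperature. Cultures at 0.3% parasitemia and 2.5% hematocrit were first exposed to compound for 72 h at 37 C; signals were normalised to artemisinin (0.29 uM) and vehicle wells.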
# [13] = qHTS profiling of the MIPE4 collection as inhibitors of Plasmodium falciparum (DD2) proliferation (Rep 2) (AID 743346; call rule not given here); details: P. falciparum Dd2 in erythrocytes, SYBR Green DNA, 72 h; at 28.5 µM (top of the series) unless noted
# Method in brief: as §1
# [14] = Primary qHTS for inhibitors of SARS-S pseudo-typed particle cell entry (AID 1479145); note: nearly all actives have a fitted effect of over 45% in size
# [15] = target: Alpha-galactosidase (Coffea arabica) (UniProt Q42656); assay: Counterscreen for Glucocerebrosidase Inhibitors: qHTS Assay for Coffee Bean alpha-Galactosidase at pH 4.5 (AID 957; active = well fitted curve in the direction sought with a large enough effect; an effect the other way counts as inactive or inconclusive)
# Alpha-galactosidase (Coffea arabica), sequence (Q42656 whole entry, looked up): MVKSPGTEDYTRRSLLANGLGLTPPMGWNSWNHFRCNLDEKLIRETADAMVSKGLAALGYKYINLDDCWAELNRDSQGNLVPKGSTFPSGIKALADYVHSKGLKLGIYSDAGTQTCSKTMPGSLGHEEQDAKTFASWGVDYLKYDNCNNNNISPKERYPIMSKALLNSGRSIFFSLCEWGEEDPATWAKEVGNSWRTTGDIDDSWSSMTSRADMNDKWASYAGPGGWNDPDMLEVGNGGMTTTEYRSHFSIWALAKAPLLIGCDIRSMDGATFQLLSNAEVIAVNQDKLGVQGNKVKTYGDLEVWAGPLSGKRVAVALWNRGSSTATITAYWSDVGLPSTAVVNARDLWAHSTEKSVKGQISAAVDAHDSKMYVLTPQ
# Method in brief: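 Fluorogenic read-out: 4-methylumbelliferone at Ex 365/Em 440 nm after NaOH/glycine stop (pH 10). Enzyme 2 nM, 4-MU-alpha-galactoside 80 uM, citrate buffer pH 4.5, 20 min RT; normalized to no-enzyme and enzyme controls.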
# [16] = target: Alpha-galactosidase (Coffea arabica) (UniProt Q42656); assay: Counterscreen for Glucocerebrosidase Inhibitors: qHTS Assay for Coffee Bean alpha-Galactosidase at pH 5.9 (AID 998; active = well fitted curve in the direction sought with a large enough effect; an effect the other way counts as inactive or inconclusive)
# Method in brief: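 Enzyme 2 nM + cpd (0.7 nM–77 uM titration) + 4-MU-alpha-Gal 80 uM, pH 5.9 citrate/Tween-20, RT 20 min, NaOH/glycine stop pH 10, fluor 365/440. Normalized to no-enzyme and full-activity controls; Hill-fit AC50.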
smiles,measurement,setting,value
Brc1c(Br)c(Br)c2[nH]cnc2c1Br,outcome,[1],inactive
same,Potency,[2],inactive
same,Potency,[3],inactive
COc1cc(C)c(Sc2cnc(NC(=O)c3ccc(CNC(C)C(C)C)cc3)s2)cc1C(=O)N1CCN(C(C)=O)CC1 (stereo not drawn),Potency,[2],24.3 µM (active)
same,Potency,[4],9.61 µM (active)
same,"activity change, negative = inhibition",[5],-95.3%
same,Potency,[6],3.83 µM (active)
COc1c2ccoc2c(OCC=C(C)C)c2oc(=O)ccc12,Potency,[2],inactive
same,Potency,[3],inactive
N=c1ccn2c(n1)O[C@H]1[C@@H](O)[C@@H](CO)O[C@H]12,Potency,[2],inactive
same,Potency,[3],inactive
same,Potency,[7],inactive
same,Potency,[5],10 µM (active)
CC(=O)O[C@H]1C(=O)[C@@]2(C)C([C@H](OC(=O)c3ccccc3)[C@]3(O)C[C@H](OC(=O)[C@H](O)[C@@H](NC(=O)c4ccccc4)c4ccccc4)C(C)=C1C3(C)C)[C@]1(OC(C)=O)CO[C@@H]1C[C@@H]2O (stereo partly drawn),Potency,[8],inactive
same,outcome,[1],inactive
same,Potency,[2],inactive
same,Potency,[3],inactive
same,outcome,[9],inactive
same,Potency,[10],inactive
same,outcome,[11],inactive
same,Potency,[4],0.0429 µM (active)
same,Potency,[7],inactive
same,"activity change, negative = inhibition",[5],-37.1% and -87.7%
same,Potency,[6],0.0681 µM (active)
CCc1cccc(CC)c1NC(=O)N1Cc2[nH]nc(NC(=O)c3ccc(N4CCN(C)CC4)cc3)c2C1,Potency,[2],inactive
same,Potency,[3],inactive
same,Potency,[7],inactive
CC(C(=O)O)c1ccc(-c2ccccc2)c(F)c1 (stereo not drawn),"parasite growth, % of DMSO control",[12],86.5%
same,"parasite growth, % of control (lower = inhibition)",[13],114%
same,Potency,[2],inactive
same,Potency,[14],inactive
same,outcome,[9],inactive
same,Potency,[10],inactive
same,outcome,[11],inactive
same,Potency,[7],inactive
same,Potency,[5],inactive
same,"activity change, negative = inhibition",[5],-16.8%
O=C1CSC(=O)N1C(CCc1ccncc1)COc1ccc(-c2cccc([N+](=O)[O-])c2)cc1 (stereo not drawn),Potency,[2],17.2 µM (active)
same,Potency,[3],7.69 µM (active)
CC1(C)Oc2cc3oc(-c4cc(O)cc(O)c4)cc3cc2CC1O (stereo not drawn),Potency,[2],inactive
same,Potency,[3],inactive
c1ccc(-c2oc3ncnc(NC[C@@H]4CCCO4)c3c2-c2ccccc2)cc1,Potency,[2],inactive
same,Potency,[3],inactive
same,"activity change, negative = inhibition",[5],-93.9%
O=C(O)c1c(Cl)c(Cl)c(Cl)c(Cl)c1-c1c2cc(I)c(=O)c(I)c-2oc2c(I)c(O)c(I)cc12,Potency,[2],inactive
same,Potency,[14],inactive
same,outcome,[9],inactive
same,Potency,[10],inactive
same,Potency,[7],inactive
Nc1ncnc2nc(-c3ccc(N4CCOCC4)nc3)cc(-c3cccc(Br)c3)c12,outcome,[1],inactive
same,Potency,[2],inactive
same,Potency,[3],inactive
same,"activity change, negative = inhibition",[5],-21.9%
FC(F)(F)c1ccc(C=Cc2nc(COc3ccc(CCCCn4ccnn4)cc3)co2)cc1,Potency,[2],0.0432 µM (active)
same,Potency,[3],0.0217 µM (active)
NC(=O)c1cnc(-c2ccc(C3(N)CCC3)cc2)c(-c2ccccc2)c1,Potency,[2],inactive
same,Potency,[3],inactive
same,Potency,[7],inactive
O=c1[nH]c(=O)n([C@H]2C[C@@H](O)[C@@H](CO)O2)cc1C(F)(F)F,Potency,[2],inactive
same,Potency,[3],inactive
COc1ccc2nc3cc(Cl)ccc3c(Nc3cc(CN4CCCC4)c(O)c(CN4CCCC4)c3)c2n1,Potency,[2],inactive
same,Potency,[3],inactive
C=C1C(=CC=C2CCC[C@]3(C)[C@@H]([C@H](C)CCCC(C)(C)O)CC[C@@H]23)C[C@@H](O)C[C@@H]1O,Potency,[2],inactive
same,Potency,[3],inactive
CN(C)c1nc2c(Br)c(Br)c(Br)c(Br)c2[nH]1,outcome,[15],inactive
same,outcome,[16],inactive
same,Potency,[8],inactive
same,outcome,[1],inactive
same,Potency,[2],inactive
same,Potency,[3],inactive
O=C1NC(=O)C(c2ccccc2[N+](=O)[O-])=C1Nc1ccc(O)c(Cl)c1,Potency,[8],inactive
same,outcome,[1],inactive
same,Potency,[2],inactive
same,Potency,[3],inactive
same,Potency,[7],inactive
CN1CCCN(C(=O)c2cccc(-c3ccc(C=C4C(=O)Nc5ccc(Cl)cc54)o3)c2)CC1,Potency,[2],inactive
same,Potency,[3],inactive
C[C@](Cc1c[nH]c2ccccc12)(NC(=O)OC1C2CC3CC(C2)CC1C3)C(=O)NC[C@H](NC(=O)CCC(=O)O)c1ccccc1 (stereo partly drawn),Potency,[2],inactive
same,Potency,[3],inactive
same,Potency,[7],inactive
same,Potency,[5],inactive
CN(C)CCc1cc2c(c3c1ccc1ccccc13)OCO2,Potency,[2],inactive
same,Potency,[3],inactive
O=C(CCCCCCC(=O)Nc1ccc([C@H]2O[C@@H](CSc3nc(-c4ccccc4)c(-c4ccccc4)o3)C[C@@H](c3ccc(CO)cc3)O2)cc1)NO,Potency,[2],inactive
same,Potency,[3],inactive
same,outcome,[7],inactive [at 11.3 µM]
same,"activity change, negative = inhibition",[5],1.44% [at 11.3 µM]
CC(C)(C)c1nc(-c2cccc(NS(=O)(=O)c3c(F)cccc3F)c2F)c(-c2ccnc(N)n2)s1,Potency,[2],inactive
same,Potency,[3],inactive
same,Potency,[14],inactive
same,outcome,[9],inactive
same,outcome,[11],inactive
same,Potency,[7],inactive
same,Potency,[5],28.2 µM (active)
Cn1cnc(=N)c2[nH]cnc21,Potency,[2],inactive
same,Potency,[3],inactive
same,Potency,[7],inactive
same,"activity change, negative = inhibition",[5],-0.211% [at 114 µM]
